Measured values: PubChem BioAssay (NCATS)
Several values for one entry are separate records, joined by “and”; a condition that tells them apart may be missing. Equal entries are not always repeated. Results filed as inconclusive are left out. Activity calls are given as the source filed them. Unless noted, the call rests on the fitted dose curve; in most records, active means well fitted curve in the direction sought with a large enough effect; inconclusive means small, poorly fitted or top-dose-only effect, or another doubt; inactive means no such curve, though single readings can be large; an effect the other way counts as inactive or inconclusive.

Tests used:
[1] = Cell Viability - N2a (AID 540); details: N2a mouse neuroblastoma cell viability; activity change, negative = cytotoxicity: at 92.2 µM (top of the series);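 further: plate controls were DMSO alone for no effect and tamoxifen control for full effect; nearly all actives have a fitted effect of over 45% in size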
How it was run: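 Mouse neuroblastoma N2a cells (1500/well) were preincubated 5 hr at 37 °C, then exposed to compounds for 40 hr at 37 °C in complete medium. Viability was read as intracellular ATP by CellTiter-Glo luminescence; AC50 from Hill fits.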

[2] = Cellular Toxicity (caspase-3) BJ (AID 658);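 further: 0% = DMSO basal and 100% = 10 µM staurosporine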
How it was run: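 Luminescent aminoluciferin-substrate cleavage reports caspase 3/7 activity in normal human BJ fibroblasts after 16 hr compound exposure at 37 °C. Normalized to DMSO (basal) and 10 uM staurosporine (100%); AC50 from Hill fit of concentration-response.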

[3] = target: Estrogen receptor (Homo sapiens) (UniProt P03372); test: qHTS assay for small molecule antagonists of estrogen receptor alpha signaling (AID 588513; active means well fitted curve in the direction sought with a large enough effect in the signal ratio, with a control signal flat, not every such curve was filed as active; the % refers to the signal ratio; further: on the % scale 0 is the no-effect control and ±100 the full control effect)
How it was run: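 Fluorescence from CCF4 substrate after 2 h at room temperature gave reporter activity; cells had been exposed to compound and 0.5nM 17-beta-estradiol for 18 h at 37 C. Hill-equation fitting yielded IC50 and maximal response.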

[4] = target: Estrogen receptor (Homo sapiens) (UniProt P03372); test: qHTS assay for small molecule agonists of estrogen receptor alpha signaling (AID 588514; calls by dose curve; further: nearly all actives have a fitted effect of over 70% in size; further: potency means the concentration at half of the fitted maximal effect;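 on activation: 0% = vehicle only and 100% = reference agonist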)
How it was run: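 ER-alpha-UAS-bla GripTite HEK 293 cells in medium with 2% charcoal/dextran-treated FBS were treated with compound titrations at 37 C for 18 hrs; beta-lactamase reporter read by CCF4 fluorescence after 2 hrs at RT.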

[5] = target: Glucocorticoid receptor (Homo sapiens) (UniProt P04150); test: qHTS assay for small molecule agonists of glucocorticoid receptor signaling (AID 588532; active means well fitted curve in the direction sought with a large enough effect in the signal ratio, with a control signal flat; the % refers to the signal ratio;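 further: 100% = dexamethasone at 0.1 µM and 0% = DMSO only wells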); details: HeLa MMTV-bla, beta-lactamase ratio, agonist, 18 h; stronger effect = higher value; percent of dexamethasone control, DMSO zero
How it was run: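 Titration series, up to 92 uM, applied to GRE-bla HeLa cells for 18 h at 37 C. Detection by CCF4 FRET substrate after 2 h at RT.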

[6] = target: Glucocorticoid receptor (Homo sapiens) (UniProt P04150); test: qHTS assay for small molecule antagonists of glucocorticoid receptor signaling (AID 588533; active means well fitted inhibition curve with a large enough effect in the signal ratio, with a control signal flat, not every such curve was filed as active; the % refers to the signal ratio;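 further: cells stimulated with 2 nM dexamethasone as agonist; on the % scale 0 is the no-effect control and ±100 the full control effect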)
How it was run: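 Antagonist-mode qHTS: compound titrations added to GRE-bla HeLa cells, then dexamethasone 2 nM final; 18 h, 37 C. CCF4 FRET fluorescence normalized to dexamethasone and DMSO; IC50 from Hill fit.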

[7] = target: Vitamin D3 receptor (Homo sapiens) (UniProt P11473); test: qHTS assay for small molecule antagonists of vitamin D receptor signaling (AID 588541; calls by dose curve;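 further: receptor activated by calcitriol during compound treatment; on the % scale 0 is the no-effect control and ±100 the full control effect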)
How it was run: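 VDR-UAS-bla HEK293T cells (2000/well, 2% charcoal-stripped FBS) were treated with titrated compounds plus 1-alpha,25-dihydroxyvitamin D3 (50 nM or 3 nM final) for 16 h at 37 C. CCF4 beta-lactamase fluorescence was read; Hill fits gave IC50.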

[8] = qHTS assay for small molecule agonists of the antioxidant response element (ARE) signaling pathway (AID 651741; active means well fitted activation curve with a large enough effect in the signal ratio; the % refers to the signal ratio; further: % of control where 0% means no effect)
How it was run: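 ARE-bla HepG2 cells (beta-lactamase reporter under ARE control) were plated at 2,000 cells/well, preincubated 5 h at 37 C/5% CO2, then treated with DMSO-dissolved compounds for 16 h at 37 C; LiveBLAzer B/G FRET substrate added, fluorescence read after 2 h at room temperature.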

[9] = qHTS assay for small molecule activators of the p53 signaling pathway (AID 651743; active means well fitted activation curve with a large enough effect in the signal ratio, not every such curve was filed as active; the % refers to the signal ratio; further: % of control where 0% means no effect); details: HCT-116 p53RE-bla, beta-lactamase FRET ratio, 16 h; activation: stronger effect = higher value
How it was run: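 p53RE-bla HCT-116 cells with a stably integrated beta-lactamase reporter under p53 response elements were plated, rested 5 hours at 37 C/5% CO2, then exposed to compounds in DMSO for 16 hours at 37 C. LiveBLAzer B/G FRET substrate was read after 2 hours at room temperature.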

[10] = qHTS assay for environmental chemicals that activate the Aryl hydrocarbon Receptor (AhR) signaling pathway (AID 651777); details: 1A2-DRE human hepatoma cells, luciferase, 24 h; activation: stronger effect = higher value; further: nearly all actives have a fitted effect of over 15% in size; further: potency means the concentration at half of the fitted maximal effect; on activation: % of control where 0% means no effect
How it was run: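 Reporter gene assay: hepatoma cells with DRE/CYP1A2-luciferase, 24 hr compound incubation at 37 C, 5% CO2, luminescence after One-Glo (30 min, RT).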

[11] = qHTS assay for small molecule antagonists of the retinoid-related orphan receptor gamma (ROR-gamma) signaling pathway - cell viability counter screen (AID 720652; active means well fitted curve in the direction sought with a large enough effect in the repeat runs; an effect the other way counts as inactive or inconclusive;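 further: compound exposure lasted 16 hr before ATP read; on the % scale 0 is the no-effect control and ±100 the full control effect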)
How it was run: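 Counter screen in CHO cells carrying TET-inducible ROR-gamma and an ROR response element-luciferase reporter; cells plated 5 hr, compound pinned, doxycycline added, then 16 hr at 37 C. Viability read as intracellular ATP by CellTiter-Glo luminescence.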

[12] = target: Cytochrome P450 3A4 (Homo sapiens) (UniProt P08684); test: qHTS Assay for Inhibitors and Substrates of Cytochrome P450 3A4 (AID 884); further: nearly all actives have a fitted effect of over 50% in size; further: potency means the concentration at half of the fitted maximal effect
How it was run: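 20 nM human CYP3A4 with 25 uM Luciferin-PPXE (at KM) in 200 mM KPO4, preincubated 10 min with compound; NADPH regeneration started a 60 min RT reaction. Luciferin detected by luminescence, normalized to 57 uM ketoconazole as full inhibition.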

[13] = target: Peroxisome proliferator-activated receptor delta (Homo sapiens) (UniProt Q03181); test: qHTS assay for small molecule agonists of peroxisome proliferator-activated receptor delta signaling (AID 588534; calls by dose curve;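 further: 0% = DMSO basal wells and 100% = positive control agonist at 10 µM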)
How it was run: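 Cell-based beta-lactamase reporter assay run in agonist mode: cells seeded and incubated 5 hrs at 37 C, compounds added and incubated 18 hrs at 37 C. CCF4 dye fluorescence read after 2 hrs at RT; EC50 and efficacy from Hill fits.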

[14] = qHTS assay for small molecule antagonists of peroxisome proliferator-activated receptor delta signaling (AID 588535; active means well fitted inhibition curve with a large enough effect in the signal ratio, with a control signal flat, not every such curve was filed as active; the % refers to the signal ratio;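 on max response: cells co-treated with a PPAR-delta agonist as stimulator during compound exposure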); details: HEK293T PPARd-UAS-bla, beta-lactamase FRET ratio, 18 h; 460 nm channel
How it was run: (§1)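 GeneBLAzer PPAR-delta-UAS-bla HEK293T cells in medium with 2% charcoal/dextran FBS were preincubated 5 hrs at 37 C, then given compounds, incubated 18 hrs at 37 C, and read by CCF4 beta-lactamase fluorescence; IC50 from Hill fits.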

[15] = target: Peroxisome proliferator-activated receptor gamma (Homo sapiens) (UniProt P37231); test: qHTS assay for small molecule antagonists of peroxisome proliferator-activated receptor gamma signaling (AID 588537; active means well fitted inhibition curve with a large enough effect in the signal ratio, with a control signal flat, not every such curve was filed as active; the % refers to the signal ratio;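 further: reporter cells co-stimulated with 50 nM rosiglitazone agonist during compound treatment; % of control where 0% means no effect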)
How it was run: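 PPAR-gamma-UAS-bla HEK293 cells (3000/well, 1% charcoal/dextran-stripped FBS) were preincubated 6-6.5 h at 37 C, given titrated compounds, then stimulated with 50 nM rosiglitazone for 16 h. Beta-lactamase activity was read with CCF4 dye; IC50 came from Hill fits.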

[16] = target: Voltage-gated inwardly rectifying potassium channel KCNH2 (Homo sapiens) (UniProt Q12809); test: qHTS Assay for Small Molecule Inhibitors of the Human hERG Channel Activity (AID 588834);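 further: top concentration of the series differs between compounds; on the % scale 0 is the no-effect control and ±100 the full control effect; lower thallium flux fluorescence means stronger hERG block; nearly all actives have a fitted effect of over 50% in size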
How it was run: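 hERG-BacMam U2OS, 2000 cells/well; 0.7X FluxOR loading 1 hr RT dark; cpd ~10 min 37 °C; stim buffer; FDSS fluorescence 2 min @ 1 s; AC50 Hill fit.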

[17] = qHTS assay for small molecule activators of the nuclear factor-kappa B (NF-kB) signaling pathway (AID 651749; active means well fitted activation curve with a large enough effect in the signal ratio; the % refers to the signal ratio; further: % of control where 0% means no effect); details: NF-kB-bla ME-180 cells, beta-lactamase FRET ratio, 16 h; stronger effect = higher value
How it was run: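 ME-180 cells stably carrying a beta-lactamase reporter under an NF-kB response element were exposed to compound or DMSO vehicle for 16 hr at 37C, 5% CO2. Pathway activation was read by FRET, since reporter expression disrupts FRET.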

[18] = qHTS assay for small molecule disruptors of the mitochondrial membrane potential - 1 hr assay (AID 651754; calls by dose curve; further: on the % scale 0 is the no-effect control and ±100 the full control effect; nearly all actives have a fitted effect of over 35% in size)
How it was run: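 HepG2 cells, attached overnight at 37C, were exposed to compound or DMSO vehicle for 1 hr at 37C, 5% CO2, then stained with Mito-MPS dye for 30 min. Red aggregate versus green monomer fluorescence reports membrane potential.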

[19] = target: Nuclear receptor ROR-gamma (Homo sapiens) (UniProt P51449); test: qHTS assay for small molecule antagonists of the retinoid-related orphan receptor gamma (ROR-gamma) signaling pathway (AID 651802); further: on the % scale 0 is the no-effect control and ±100 the full control effect; nearly all actives have a fitted effect of over 60% in size
How it was run: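 CHO cells carrying TET-inducible ROR-gamma and an ROR response element–luciferase reporter were exposed to compound, then induced with doxycycline. After 16hr at 37C, luminescence was read; lower signal indicates antagonism.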

[20] = target: Peroxisome proliferator-activated receptor delta (Homo sapiens) (UniProt Q03181); test: qHTS assay for small molecule antagonists of peroxisome proliferator-activated receptor delta signaling (AID 588535);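 on max response: cells co-treated with a PPAR-delta agonist as stimulator during compound exposure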
How it was run: as §1

Voltage-gated inwardly rectifying potassium channel KCNH2 (Homo sapiens), sequence (Q12809 whole entry, looked up): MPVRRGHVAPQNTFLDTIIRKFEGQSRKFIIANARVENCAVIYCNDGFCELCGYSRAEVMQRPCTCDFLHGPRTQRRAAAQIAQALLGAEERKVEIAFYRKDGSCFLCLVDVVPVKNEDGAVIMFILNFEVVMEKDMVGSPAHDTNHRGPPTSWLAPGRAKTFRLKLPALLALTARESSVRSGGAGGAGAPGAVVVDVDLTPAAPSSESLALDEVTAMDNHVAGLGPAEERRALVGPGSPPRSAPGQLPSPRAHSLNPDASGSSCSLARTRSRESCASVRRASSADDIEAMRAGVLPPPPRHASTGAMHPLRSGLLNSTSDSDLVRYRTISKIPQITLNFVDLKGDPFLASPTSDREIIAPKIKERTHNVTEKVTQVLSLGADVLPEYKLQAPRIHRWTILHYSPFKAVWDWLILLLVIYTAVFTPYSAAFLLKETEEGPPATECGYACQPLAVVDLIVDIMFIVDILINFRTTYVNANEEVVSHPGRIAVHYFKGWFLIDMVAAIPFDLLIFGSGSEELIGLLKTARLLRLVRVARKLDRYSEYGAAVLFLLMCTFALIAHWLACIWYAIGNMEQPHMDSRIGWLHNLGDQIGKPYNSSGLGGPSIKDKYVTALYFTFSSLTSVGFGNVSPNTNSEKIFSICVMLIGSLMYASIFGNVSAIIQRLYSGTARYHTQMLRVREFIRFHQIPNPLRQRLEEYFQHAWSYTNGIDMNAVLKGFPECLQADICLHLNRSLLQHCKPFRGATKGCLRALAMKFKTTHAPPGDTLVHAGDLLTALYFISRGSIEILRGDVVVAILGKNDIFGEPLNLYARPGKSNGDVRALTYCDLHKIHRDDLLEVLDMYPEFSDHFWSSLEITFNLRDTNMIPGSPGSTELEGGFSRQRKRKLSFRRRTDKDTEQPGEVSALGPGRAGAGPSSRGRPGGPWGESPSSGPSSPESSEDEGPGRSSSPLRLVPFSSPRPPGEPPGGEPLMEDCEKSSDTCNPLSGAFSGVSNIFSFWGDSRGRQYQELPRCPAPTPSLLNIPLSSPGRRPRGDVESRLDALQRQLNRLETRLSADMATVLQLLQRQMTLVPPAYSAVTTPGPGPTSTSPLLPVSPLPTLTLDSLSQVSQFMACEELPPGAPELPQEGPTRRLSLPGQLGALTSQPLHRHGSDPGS
Vitamin D3 receptor (Homo sapiens), sequence (P11473 whole entry, looked up): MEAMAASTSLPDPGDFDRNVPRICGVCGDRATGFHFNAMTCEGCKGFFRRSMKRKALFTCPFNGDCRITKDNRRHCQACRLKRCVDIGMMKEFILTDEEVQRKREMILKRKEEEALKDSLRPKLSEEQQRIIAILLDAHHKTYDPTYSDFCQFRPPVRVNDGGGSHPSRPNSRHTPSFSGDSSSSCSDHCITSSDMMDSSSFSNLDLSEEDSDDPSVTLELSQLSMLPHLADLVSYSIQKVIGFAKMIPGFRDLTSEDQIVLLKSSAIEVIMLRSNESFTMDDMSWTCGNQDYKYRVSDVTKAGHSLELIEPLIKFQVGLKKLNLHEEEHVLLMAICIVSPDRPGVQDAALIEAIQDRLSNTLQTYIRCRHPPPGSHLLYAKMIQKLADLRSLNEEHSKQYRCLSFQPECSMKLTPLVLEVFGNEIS
Peroxisome proliferator-activated receptor delta (Homo sapiens), sequence (Q03181 whole entry, looked up): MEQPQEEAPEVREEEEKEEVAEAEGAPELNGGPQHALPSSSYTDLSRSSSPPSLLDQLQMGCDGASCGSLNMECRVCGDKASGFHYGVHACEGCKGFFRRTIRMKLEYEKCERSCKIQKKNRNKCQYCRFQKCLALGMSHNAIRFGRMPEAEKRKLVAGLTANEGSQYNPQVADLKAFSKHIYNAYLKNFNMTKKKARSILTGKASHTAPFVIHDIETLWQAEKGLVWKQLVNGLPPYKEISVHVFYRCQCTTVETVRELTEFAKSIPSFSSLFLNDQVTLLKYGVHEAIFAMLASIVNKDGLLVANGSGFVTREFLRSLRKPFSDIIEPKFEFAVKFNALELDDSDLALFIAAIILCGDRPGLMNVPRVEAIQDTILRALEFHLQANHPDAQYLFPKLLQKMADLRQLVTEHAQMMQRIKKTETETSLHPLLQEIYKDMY
Peroxisome proliferator-activated receptor gamma (Homo sapiens), sequence (P37231 whole entry, looked up): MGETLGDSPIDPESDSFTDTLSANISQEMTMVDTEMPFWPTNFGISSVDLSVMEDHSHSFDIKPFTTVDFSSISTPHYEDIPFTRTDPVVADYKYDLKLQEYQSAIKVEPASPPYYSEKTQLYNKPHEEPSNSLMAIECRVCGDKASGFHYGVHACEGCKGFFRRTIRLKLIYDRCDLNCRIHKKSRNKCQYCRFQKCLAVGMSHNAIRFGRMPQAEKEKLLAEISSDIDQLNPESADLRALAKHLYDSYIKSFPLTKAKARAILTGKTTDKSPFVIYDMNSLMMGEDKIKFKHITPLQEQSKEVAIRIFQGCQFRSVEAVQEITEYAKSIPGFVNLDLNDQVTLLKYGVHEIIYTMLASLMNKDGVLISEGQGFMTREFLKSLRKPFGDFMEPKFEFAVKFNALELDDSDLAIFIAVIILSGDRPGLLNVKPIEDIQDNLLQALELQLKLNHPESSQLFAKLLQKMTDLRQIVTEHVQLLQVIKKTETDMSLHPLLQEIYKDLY
Glucocorticoid receptor (Homo sapiens), sequence (P04150 whole entry, looked up): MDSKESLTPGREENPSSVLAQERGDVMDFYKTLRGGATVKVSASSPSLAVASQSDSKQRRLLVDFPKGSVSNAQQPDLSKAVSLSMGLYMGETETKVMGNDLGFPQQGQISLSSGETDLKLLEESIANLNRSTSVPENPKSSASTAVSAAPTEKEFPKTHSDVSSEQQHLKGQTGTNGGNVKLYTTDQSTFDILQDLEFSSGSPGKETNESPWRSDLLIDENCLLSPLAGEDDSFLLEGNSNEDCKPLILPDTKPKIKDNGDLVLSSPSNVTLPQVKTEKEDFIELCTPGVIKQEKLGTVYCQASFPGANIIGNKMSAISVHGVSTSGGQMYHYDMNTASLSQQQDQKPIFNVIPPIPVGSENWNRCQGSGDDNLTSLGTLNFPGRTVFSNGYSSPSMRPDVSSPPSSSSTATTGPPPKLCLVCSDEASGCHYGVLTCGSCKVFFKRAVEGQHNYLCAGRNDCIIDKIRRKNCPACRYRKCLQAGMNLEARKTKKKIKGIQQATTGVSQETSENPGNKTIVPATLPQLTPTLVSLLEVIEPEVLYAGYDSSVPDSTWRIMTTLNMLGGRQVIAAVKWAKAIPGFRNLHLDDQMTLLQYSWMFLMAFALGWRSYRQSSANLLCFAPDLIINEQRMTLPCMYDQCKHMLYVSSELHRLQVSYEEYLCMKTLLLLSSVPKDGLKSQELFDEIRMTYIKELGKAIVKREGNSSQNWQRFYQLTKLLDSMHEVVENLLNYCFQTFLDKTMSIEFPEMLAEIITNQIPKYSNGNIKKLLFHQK
Estrogen receptor (Homo sapiens), sequence (P03372 whole entry, looked up): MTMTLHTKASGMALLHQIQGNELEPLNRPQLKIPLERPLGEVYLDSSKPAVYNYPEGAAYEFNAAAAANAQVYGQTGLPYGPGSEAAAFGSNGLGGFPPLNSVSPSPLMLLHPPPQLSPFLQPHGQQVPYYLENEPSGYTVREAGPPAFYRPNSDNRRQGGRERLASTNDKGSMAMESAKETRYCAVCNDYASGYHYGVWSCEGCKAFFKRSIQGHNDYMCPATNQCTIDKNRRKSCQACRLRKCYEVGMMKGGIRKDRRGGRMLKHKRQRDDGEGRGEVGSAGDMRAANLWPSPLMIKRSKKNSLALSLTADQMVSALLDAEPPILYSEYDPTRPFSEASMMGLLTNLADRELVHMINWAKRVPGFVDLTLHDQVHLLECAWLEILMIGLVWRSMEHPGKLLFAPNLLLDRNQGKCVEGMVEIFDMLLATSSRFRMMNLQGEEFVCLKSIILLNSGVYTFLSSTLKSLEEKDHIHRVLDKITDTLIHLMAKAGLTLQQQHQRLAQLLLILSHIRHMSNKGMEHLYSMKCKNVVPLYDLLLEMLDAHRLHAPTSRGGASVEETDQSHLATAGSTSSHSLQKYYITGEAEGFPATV
Cytochrome P450 3A4 (Homo sapiens), sequence (P08684 whole entry, looked up): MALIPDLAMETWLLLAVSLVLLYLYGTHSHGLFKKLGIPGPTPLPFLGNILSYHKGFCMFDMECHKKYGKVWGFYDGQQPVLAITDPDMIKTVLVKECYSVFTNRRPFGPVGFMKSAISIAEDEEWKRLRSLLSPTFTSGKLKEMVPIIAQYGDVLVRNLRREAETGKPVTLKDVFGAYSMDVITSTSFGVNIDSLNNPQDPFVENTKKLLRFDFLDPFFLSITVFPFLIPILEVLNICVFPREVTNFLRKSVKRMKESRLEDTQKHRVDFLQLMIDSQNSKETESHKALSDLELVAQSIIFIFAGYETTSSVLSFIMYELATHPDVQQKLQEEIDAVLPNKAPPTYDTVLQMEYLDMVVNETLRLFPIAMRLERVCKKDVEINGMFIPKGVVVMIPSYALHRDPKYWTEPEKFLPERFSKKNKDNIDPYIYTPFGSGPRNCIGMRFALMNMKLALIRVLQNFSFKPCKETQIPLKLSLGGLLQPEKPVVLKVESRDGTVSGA
Nuclear receptor ROR-gamma (Homo sapiens), sequence (P51449 whole entry, looked up): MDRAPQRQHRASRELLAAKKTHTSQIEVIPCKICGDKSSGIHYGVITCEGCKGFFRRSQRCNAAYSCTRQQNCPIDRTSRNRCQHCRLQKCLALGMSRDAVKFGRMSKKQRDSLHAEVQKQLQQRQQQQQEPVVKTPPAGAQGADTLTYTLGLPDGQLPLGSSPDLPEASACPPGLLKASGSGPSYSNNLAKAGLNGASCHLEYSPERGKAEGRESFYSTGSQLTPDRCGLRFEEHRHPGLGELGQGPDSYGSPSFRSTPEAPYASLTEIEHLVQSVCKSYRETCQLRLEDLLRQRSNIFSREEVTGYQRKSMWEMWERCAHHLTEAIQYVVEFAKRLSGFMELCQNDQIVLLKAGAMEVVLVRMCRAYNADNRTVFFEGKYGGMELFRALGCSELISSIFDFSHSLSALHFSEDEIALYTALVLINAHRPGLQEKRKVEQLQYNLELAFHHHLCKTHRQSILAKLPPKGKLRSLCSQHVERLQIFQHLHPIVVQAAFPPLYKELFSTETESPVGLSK

C=CCOCC1CO1 (stereo not given)
inactive: Potency [1] | outcome [2] | Potency [3] | Potency [4] | activation [5] 4.14% | outcome [6] | outcome [7] | Potency [8] | activation [9] -3.48% | activation [10] -0.262% | Potency [11]

CCC(Cl)[N+](=O)[O-] (stereo not given)
inactive: Potency [1] | outcome [2] | Potency [12] | Potency [3] | Potency [4] | activation [5] -1.58% | outcome [13] | Potency [15] | outcome [7] | Potency [16] | activation [9] -1.08% | activation [17] 0.0697% | Potency [18] | activation [10] -0.0264% | Potency [19] | Potency [11]
2.58%: max response [14]

CCCCCCCCCCCCCl
inactive: Potency [1] | Potency [12] | Potency [3] | Potency [4] | activation [5] 2.7% | outcome [6] | outcome [13] | outcome [20] | Potency [15] | Potency [18] | activation [10] 1.8% | Potency [11]
10.4%: max response [14]

C=CC(=O)OCC(C)C
-6.69%: max response [14]
inactive: Potency [1] | Potency [12] | Potency [3] | Potency [4] | activation [5] -2.2% | outcome [6] | outcome [13] | outcome [20] | Potency [15] | outcome [7] | Potency [16] | Potency [8] | activation [9] -0.853% | activation [17] 0.0391% | activation [10] 0.0769% | Potency [11]

CCCBr
inactive: Potency [1] | outcome [2] | Potency [3] | activation [5] -1.9% | outcome [6] | Potency [15] | outcome [7] | Potency [16] | activation [9] -0.771% | activation [10] 0.665% | Potency [11]
active: Potency [4] 0.355 µM

Nc1ccc(Cc2ccc(N)cc2)cc1
34.2% and -15.9%: max response [14]
active: Potency [12] 25.1 µM
inactive: Potency [1] | activation [5] 1.44% and -0.448% | outcome [6] | outcome [13] | outcome [20] | Potency [15] | outcome [7] | Potency [16] | activation [9] -1.69% and -2.54% | activation [17] -0.031% and 0.544% | Potency [18] | activation [10] 1.41% and 1.54% | Potency [11]

Nc1cccc2ccccc12
inactive: Potency [1] | outcome [2] | Potency [3] | Potency [4] | Potency [16] | activation [9] -3.1% | Potency [18] | Potency [11]
active: Potency [10] 44.7 µM

Nn1cnnc1
inactive: Potency [1] | outcome [2] | Potency [3] | Potency [4] | activation [5] -5.65% | outcome [6] | outcome [13] | outcome [20] | Potency [15] | outcome [7] | Potency [16] | activation [17] -1.28% | Potency [18] | Potency [19] | Potency [11]
-17.8%: max response [14]
